The values that follow come from PubChem BioAssay AID1572 (National Center for Advancing Translational Sciences (NCATS), 2009).

The nature of the test: Total Fluorescence Confirmation Counterscreen for Inhibitors of the Interaction of Thyroid Hormone Receptor and Steroid Receptor Coregulator 2. The following applies: Texas Red total fluorescence, TRbeta/SRC2 FP artifact counterscreen; series mostly up to 92.2 µM. Put shortly:
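Flags fluorescent or light-absorbing compounds: after 5 hr at ambient temperature, 0.6 uM TRbeta LBD plus 20 nM SRC2 Texas Red (1uM T3, 5% DMSO) read at 555/632 nm; TF = S + 2P from parallel and perpendicular channels.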

Records with an inconclusive call do not appear. Entries that show only a call come without a potency. The source made the active and inactive calls. Calls come from the whole dose curve; as a rule, active = well fitted curve in either direction with a large enough effect; inconclusive = small, poorly fitted or top-dose-only effect; inactive = flat fitted curve, though single readings scatter.

`CC1=NN(Cc2ccccc2)C(=O)C1`: the Potency entry was “inactive”. With `CCOC(=O)C(NC(=O)Nc1ccc(O)cc1)(c1ccccc1)C(F)(F)F` (centres undefined) the entry was “inactive”; with `CS(=O)(=O)c1ccc(C(=O)OCC(=O)NC23CC4CC(CC(C4)C2)C3)cc1[N+](=O)[O-]`, “inactive”. With `Cc1cc2c(NC(=O)Nc3ccccc3)cccc2nn1` the entry was “inactive”; with `O=c1[nH]c(Nc2ccccc2)cc2ccccc12`, “inactive”. With `Cc1cc(C)cc(OCC(=O)NCCc2nc3ccccc3[nH]2)c1` the entry was “inactive”; with `O=C(O)C1C2C=CC(O2)C1C(=O)Nc1ccc(S(=O)(=O)N2CCc3ccccc32)cc1` (centres undefined), “inactive”. Regarding `Cc1ccc2c(CC(=O)Nc3c(C(=O)c4ccc(F)cc4)oc4ccccc34)coc2c1C`, the Potency result was “inactive”. With `O=c1cc(C23CC4CC(CC(C4)C2)C3)[nH][nH]1` the entry was “inactive”. With `CCN(C(=O)C1CCCN(c2ncnc3onc(-c4ccc(F)cc4)c23)C1)c1ccccc1` (centres undefined) the entry was “inactive”. Take `CCC(C)NC(=O)COC(=O)c1csc2c1CCCC2` (centres undefined): the Potency entry was “inactive”. With `CN(C(=S)Nc1cccnc1)c1ccc(O)cc1` the entry was “inactive”; with `Cc1[nH][nH]c(=O)c1C(c1ccc(-c2ccccc2C(=O)O)o1)c1c(C)[nH][nH]c1=O`, “inactive”; with `C=CCNC(=O)/C(C#N)=C\c1cc(Cl)c(OCC)c(OC)c1`, “inactive”. As to `C/C(=C\C(=O)c1ccccc1)Nc1ccc(O)cc1`, the Potency result is “inactive”. `CCOc1cc(C(c2c(C)[nH][nH]c2=O)c2c(C)[nH][nH]c2=O)ccc1OC(=O)c1cccc([N+](=O)[O-])c1`: the Potency entry was “inactive”. With `CN(C)c1cc(Cl)c2nonc2c1N` the entry was “inactive”. On to `CN1c2ccccc2C(C)(C)C12C=Nc1c(ccc3ccccc13)O2` (centres undefined), for which the Potency entry is “inactive”. With `C=CCNC(=O)/C(C#N)=C/c1c(C)nn(-c2ccc(Cl)cc2)c1Cl`, the Potency result was “inactive”. `N/C(Cc1cccc2ccccc12)=N\OC(=O)c1cccs1`: the Potency result was “inactive”. With `Cc1cc2ccccc2n1CCNC(=O)C(C)Oc1ccccc1` (centres undefined), the Potency result is “inactive”. With `Cc1cccc(S(=O)(=O)c2cn(Cc3ccccc3)c3cc(N4CCC(C)CC4)c(F)cc3c2=O)c1` the entry was “inactive”; with `O=C(/C=C/c1ccco1)NC(=S)Nc1cc(C(F)(F)F)ccc1N1CCOCC1`, “inactive”.

For `COC(=O)/C(=C/Nc1ccc(O)cc1)[N+](=O)[O-]`, the Potency result is “inactive”.
